# Data: PMC7862700, “An all-to-all approach to the identification of sequence-specific readers for epigenetic DNA modifications on cytosine”
# What was measured:
# Assay in all cases: DAPPL (digital affinity profiling via proximity ligation, sequencing); 10 mM Tris-HCl pH 7.5, 50 mM NaCl, 1 mM DTT, 4% glycerol, room temperature, 30 min; GST-TFs on glutathione beads, 16-mer random dsDNA library, 0.1% formaldehyde crosslink after washing; high values mean tight binding
# Details in all cases: protein: recombinant; tags: N-terminal GST; dsDNA, one strand shown
# ELK1 = molecular target: T1, ELK1 (Homo sapiens, UniProt P19419 1-428)
# T1 sequence: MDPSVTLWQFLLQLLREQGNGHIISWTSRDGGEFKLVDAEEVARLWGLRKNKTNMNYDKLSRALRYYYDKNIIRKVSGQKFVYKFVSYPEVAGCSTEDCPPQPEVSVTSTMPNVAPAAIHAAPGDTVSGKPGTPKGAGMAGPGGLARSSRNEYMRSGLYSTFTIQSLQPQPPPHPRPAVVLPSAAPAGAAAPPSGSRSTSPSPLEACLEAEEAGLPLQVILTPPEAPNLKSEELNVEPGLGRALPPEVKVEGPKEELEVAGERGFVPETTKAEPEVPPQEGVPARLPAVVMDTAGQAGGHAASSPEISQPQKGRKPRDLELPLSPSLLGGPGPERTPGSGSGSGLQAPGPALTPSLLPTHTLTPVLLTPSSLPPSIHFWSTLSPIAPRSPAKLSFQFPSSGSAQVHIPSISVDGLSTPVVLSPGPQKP
# Summary of the method: (§1)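 A tag-only sample was pooled with DNA-barcoded human transcription factors that had been expressed in yeast as GST fusions and captured on glutathione beads. The pools were incubated for 30 min at room temperature with 200 nmole of a random double-stranded 16-mer DNA library in Tris/NaCl/DTT/glycerol buffer, then washed, crosslinked with 0.1% formaldehyde, proximity-ligated (BsaI/T4 ligase, 1 h, 37 °C), PCR-amplified and sequenced on an Illumina NextSeq500. Binding signal is each hexamer's read frequency for a factor divided by its frequency for the tag-only sample.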
# ELF1 = ELF1 (Homo sapiens, UniProt P32519 1-619)
# ELF1, sequence (P32519 whole entry): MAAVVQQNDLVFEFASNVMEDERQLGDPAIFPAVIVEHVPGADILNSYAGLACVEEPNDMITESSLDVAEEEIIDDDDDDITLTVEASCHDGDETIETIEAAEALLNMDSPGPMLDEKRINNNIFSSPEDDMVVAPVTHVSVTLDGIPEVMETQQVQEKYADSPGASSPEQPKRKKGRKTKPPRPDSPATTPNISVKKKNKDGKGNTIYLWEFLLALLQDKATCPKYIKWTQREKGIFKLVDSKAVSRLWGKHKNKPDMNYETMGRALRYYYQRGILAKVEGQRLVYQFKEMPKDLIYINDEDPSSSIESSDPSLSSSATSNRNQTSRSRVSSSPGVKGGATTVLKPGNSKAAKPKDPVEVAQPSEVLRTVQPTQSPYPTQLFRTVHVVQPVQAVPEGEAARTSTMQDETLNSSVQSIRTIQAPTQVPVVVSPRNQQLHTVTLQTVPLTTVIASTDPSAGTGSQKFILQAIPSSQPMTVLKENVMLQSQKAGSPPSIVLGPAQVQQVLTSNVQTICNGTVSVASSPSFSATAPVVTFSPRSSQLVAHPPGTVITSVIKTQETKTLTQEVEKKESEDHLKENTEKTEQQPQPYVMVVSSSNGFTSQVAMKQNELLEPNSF
# Summary of the method: as §1
# EHF = molecular target: T2, EHF (Homo sapiens, UniProt Q9NZC4 1-300)
# T2 sequence: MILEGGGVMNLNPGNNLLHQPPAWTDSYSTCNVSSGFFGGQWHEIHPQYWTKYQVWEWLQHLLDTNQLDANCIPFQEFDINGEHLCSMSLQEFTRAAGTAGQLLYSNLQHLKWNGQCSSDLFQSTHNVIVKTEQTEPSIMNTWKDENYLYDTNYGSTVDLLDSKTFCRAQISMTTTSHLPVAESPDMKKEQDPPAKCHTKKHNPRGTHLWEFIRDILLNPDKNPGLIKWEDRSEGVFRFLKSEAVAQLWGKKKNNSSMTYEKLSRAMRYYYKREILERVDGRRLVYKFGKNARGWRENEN
# Summary of the method: as §1
# ETV5 = ETV5 (Homo sapiens, UniProt P41161 1-510)
# ETV5, sequence (P41161 whole entry): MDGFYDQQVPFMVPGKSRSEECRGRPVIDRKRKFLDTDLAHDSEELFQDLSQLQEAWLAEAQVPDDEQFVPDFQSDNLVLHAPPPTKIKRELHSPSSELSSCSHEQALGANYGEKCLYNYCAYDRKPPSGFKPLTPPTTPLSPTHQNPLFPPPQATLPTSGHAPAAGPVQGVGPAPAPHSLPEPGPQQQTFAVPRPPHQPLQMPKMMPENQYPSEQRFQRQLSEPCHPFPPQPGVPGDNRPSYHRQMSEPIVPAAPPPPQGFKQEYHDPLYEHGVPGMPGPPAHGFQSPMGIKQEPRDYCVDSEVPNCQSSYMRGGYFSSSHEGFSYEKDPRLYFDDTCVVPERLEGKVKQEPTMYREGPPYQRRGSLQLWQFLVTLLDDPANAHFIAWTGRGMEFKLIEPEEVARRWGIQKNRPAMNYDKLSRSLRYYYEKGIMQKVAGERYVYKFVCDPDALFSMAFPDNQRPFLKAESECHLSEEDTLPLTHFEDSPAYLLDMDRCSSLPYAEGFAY
# Summary of the method: as §1
# ELF4 = ELF4 (Homo sapiens, UniProt Q99607 1-663)
# ELF4, sequence (Q99607 whole entry): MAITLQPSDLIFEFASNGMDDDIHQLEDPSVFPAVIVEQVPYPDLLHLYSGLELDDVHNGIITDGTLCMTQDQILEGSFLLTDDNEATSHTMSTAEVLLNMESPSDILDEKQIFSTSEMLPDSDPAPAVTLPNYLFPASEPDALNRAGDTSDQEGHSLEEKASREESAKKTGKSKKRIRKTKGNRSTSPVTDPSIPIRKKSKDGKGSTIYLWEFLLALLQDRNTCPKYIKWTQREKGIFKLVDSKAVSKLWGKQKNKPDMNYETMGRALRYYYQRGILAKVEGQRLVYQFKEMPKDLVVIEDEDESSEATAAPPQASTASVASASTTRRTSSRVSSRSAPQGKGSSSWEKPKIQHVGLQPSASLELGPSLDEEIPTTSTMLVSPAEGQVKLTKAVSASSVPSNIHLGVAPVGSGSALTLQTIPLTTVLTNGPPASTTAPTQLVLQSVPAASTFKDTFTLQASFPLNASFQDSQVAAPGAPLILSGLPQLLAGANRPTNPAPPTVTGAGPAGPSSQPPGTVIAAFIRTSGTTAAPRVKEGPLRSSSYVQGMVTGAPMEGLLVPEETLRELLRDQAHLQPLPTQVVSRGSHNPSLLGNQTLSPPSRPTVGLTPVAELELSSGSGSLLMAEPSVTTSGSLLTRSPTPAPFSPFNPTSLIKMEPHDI
# Summary of the method: as §1
# ELK4 = molecular target: T3, ELK4 (Homo sapiens, UniProt P28324-2 1-405)
# T3 sequence: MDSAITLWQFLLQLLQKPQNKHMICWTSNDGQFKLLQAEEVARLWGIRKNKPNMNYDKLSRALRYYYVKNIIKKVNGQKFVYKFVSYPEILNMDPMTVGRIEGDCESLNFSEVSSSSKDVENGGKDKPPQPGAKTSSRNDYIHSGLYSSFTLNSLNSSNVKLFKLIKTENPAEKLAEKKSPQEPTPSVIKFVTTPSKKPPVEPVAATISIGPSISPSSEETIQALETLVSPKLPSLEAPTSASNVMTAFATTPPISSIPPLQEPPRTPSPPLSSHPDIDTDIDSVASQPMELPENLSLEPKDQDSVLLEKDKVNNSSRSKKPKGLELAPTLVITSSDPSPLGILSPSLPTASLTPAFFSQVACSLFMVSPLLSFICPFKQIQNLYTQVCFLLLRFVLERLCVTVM
# Summary of the method: as §1
# ETV1 = ETV1 (Homo sapiens, UniProt P50549 1-477)
# ETV1, sequence (P50549 whole entry): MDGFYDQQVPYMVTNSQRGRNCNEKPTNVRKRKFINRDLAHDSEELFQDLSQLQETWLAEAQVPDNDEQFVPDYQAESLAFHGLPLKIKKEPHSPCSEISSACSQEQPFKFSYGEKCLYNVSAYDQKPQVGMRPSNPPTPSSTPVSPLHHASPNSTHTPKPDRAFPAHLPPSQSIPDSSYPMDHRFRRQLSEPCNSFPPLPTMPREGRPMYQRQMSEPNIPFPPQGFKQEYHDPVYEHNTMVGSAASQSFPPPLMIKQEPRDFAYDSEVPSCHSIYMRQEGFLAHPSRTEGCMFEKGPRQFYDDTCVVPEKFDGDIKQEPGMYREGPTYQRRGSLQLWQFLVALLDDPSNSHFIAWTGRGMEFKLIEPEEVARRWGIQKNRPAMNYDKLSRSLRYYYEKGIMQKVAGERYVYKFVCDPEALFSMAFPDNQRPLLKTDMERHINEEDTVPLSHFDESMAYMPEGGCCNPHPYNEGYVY
# Summary of the method: as §1
# ETV7 = molecular target: T4, ETV7 (Homo sapiens, UniProt Q9Y603 1-341)
# T4 sequence: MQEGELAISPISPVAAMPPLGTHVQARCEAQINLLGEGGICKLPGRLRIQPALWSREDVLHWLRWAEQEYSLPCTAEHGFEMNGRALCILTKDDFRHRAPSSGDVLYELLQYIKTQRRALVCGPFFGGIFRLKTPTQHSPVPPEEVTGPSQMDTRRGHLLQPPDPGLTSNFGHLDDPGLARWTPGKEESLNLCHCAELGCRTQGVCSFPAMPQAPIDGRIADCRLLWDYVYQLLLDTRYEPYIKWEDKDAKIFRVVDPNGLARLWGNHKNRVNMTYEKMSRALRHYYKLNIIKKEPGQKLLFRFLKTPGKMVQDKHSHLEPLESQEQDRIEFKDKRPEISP
# Summary of the method: as §1
# ETV3 = molecular target: T5, ETV3 (Homo sapiens, UniProt P41162-2 1-143)
# T5 sequence: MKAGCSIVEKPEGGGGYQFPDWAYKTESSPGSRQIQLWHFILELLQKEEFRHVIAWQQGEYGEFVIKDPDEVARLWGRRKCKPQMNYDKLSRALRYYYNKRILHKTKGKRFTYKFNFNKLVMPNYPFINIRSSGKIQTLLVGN
# Summary of the method: as §1
sequence,measurement,setting,value
TAGCGT,binding signal,ELK1,"1 fold enrichment (6-mer frequency, TF over GST control)"
same,binding signal,ELF1,"1.02 fold enrichment (6-mer frequency, TF over GST control)"
same,binding signal,EHF,"1 fold enrichment (6-mer frequency, TF over GST control)"
same,binding signal,ETV5,"1.03 fold enrichment (6-mer frequency, TF over GST control)"
same,binding signal,ELF4,"1.02 fold enrichment (6-mer frequency, TF over GST control)"
same,binding signal,ELK4,"1.07 fold enrichment (6-mer frequency, TF over GST control)"
same,binding signal,ETV1,"1.03 fold enrichment (6-mer frequency, TF over GST control)"
same,binding signal,ETV7,"1 fold enrichment (6-mer frequency, TF over GST control)"
same,binding signal,ETV3,"1.04 fold enrichment (6-mer frequency, TF over GST control)"
